# Test results as given in PubChem BioAssay.
# Active and inactive are the calls of the source.
# What was measured:
# [1] = tested on: Plasmodium falciparum Sir2 (PF13_0152, Sir2A); assay: Plasmodium falciparum Sir2A binding compounds – biochemical, small-molecule microarray, 635 nm fluorescence, primary screen (AID 1098); settings: fluorescence 635 nm, higher = more signal;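 also: score merges spot fluorescence intensity with its signal-to-noise ratio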
# [2] = probe aDKK1 binding to arrayed compounds – biochemical, biotinylated probe, 635/667 nm fluorescence, primary screen (AID 1099); settings: small-molecule microarray, higher = more signal;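 also: score merges 667nm spot fluorescence with signal to noise across triplicate slides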
# [3] = probe aCHRDL2 binding to arrayed compounds – biochemical, biotinylated probe, 635/667 nm fluorescence, primary screen (AID 1100); settings: small-molecule microarray, higher = more signal
# [4] = change in splice reporter luminescence, either direction, cell-based, HEK293, spliceosome inhibition project, primary screen (AID 1101); settings: HEK293 splicing luciferase reporter, 24 h, higher = more signal, called active from +8 up or from −8 down;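 also: HEK293 cells carrying a splicing-competent luciferase reporter gene; test concentration not given here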
# [5] = molecular target: Fibroblast growth factor 10 (Homo sapiens) (UniProt O15520); assay: compounds binding fibroblast growth factor 10 – biochemical, small-molecule microarray, 635 nm fluorescence, primary screen (AID 1102); settings: FGF10 binding, fluorescence 635 nm, higher = more signal
# Chain of Fibroblast growth factor 10 (Homo sapiens) (O15520 whole entry, looked up): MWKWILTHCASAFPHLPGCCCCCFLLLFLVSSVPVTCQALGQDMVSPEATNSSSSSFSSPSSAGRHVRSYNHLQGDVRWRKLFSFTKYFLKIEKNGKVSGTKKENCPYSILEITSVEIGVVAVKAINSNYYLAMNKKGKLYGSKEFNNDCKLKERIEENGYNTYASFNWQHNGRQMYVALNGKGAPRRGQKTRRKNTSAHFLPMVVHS
# [6] = tested on: glycogen synthase kinase-3 (GSK3A per assay name; protocol says GSK3B); assay: compounds binding glycogen synthase kinase-3 – biochemical, small-molecule microarray, 635 nm fluorescence, GSK3A, primary screen (AID 1103); settings: fluorescence 635 nm, higher = more signal; also: the record names both GSK3A and GSK3B
# [7] = molecular target: Epidermal growth factor receptor (Homo sapiens) (UniProt P00533); assay: compounds binding epidermal growth factor receptor – biochemical, small-molecule microarray, 635 nm fluorescence, primary screen (AID 1104); settings: EGFR binding, higher = more signal;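 also: score merges 667 nm emission intensity with spot signal to noise over triplicate slides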
# Chain of Epidermal growth factor receptor (Homo sapiens) (P00533 whole entry, looked up): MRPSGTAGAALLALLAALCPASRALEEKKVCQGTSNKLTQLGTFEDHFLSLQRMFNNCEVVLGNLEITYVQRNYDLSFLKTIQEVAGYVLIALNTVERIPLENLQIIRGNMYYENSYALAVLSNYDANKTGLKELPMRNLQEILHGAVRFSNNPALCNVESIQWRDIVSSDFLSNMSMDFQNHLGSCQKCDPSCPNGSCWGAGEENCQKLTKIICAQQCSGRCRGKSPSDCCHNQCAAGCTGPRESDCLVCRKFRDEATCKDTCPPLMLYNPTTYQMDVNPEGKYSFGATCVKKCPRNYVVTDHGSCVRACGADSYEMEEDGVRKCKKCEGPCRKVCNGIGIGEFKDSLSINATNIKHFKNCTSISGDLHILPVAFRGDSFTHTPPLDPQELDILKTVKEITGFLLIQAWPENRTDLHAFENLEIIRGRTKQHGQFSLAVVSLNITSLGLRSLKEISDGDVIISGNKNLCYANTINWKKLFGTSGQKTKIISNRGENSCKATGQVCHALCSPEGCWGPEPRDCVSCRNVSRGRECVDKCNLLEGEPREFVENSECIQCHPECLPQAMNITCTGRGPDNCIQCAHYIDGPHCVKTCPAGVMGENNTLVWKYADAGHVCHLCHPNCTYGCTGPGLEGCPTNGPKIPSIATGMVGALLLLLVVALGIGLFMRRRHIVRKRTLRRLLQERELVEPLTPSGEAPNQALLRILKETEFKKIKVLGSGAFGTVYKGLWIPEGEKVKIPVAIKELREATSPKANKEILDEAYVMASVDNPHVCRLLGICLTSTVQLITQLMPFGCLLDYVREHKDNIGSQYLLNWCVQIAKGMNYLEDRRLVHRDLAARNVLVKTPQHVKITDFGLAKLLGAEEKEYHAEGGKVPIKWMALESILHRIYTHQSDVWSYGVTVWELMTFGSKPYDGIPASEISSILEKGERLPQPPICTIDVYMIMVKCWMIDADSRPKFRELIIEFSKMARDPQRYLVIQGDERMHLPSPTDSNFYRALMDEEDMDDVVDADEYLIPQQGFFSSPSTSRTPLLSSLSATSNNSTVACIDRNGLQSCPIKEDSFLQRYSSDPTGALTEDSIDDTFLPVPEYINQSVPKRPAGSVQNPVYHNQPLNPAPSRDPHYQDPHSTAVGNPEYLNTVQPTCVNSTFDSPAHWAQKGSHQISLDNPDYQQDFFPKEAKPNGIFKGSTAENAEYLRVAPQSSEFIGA
# [8] = molecular target: Follistatin-related protein 3 (Homo sapiens) (UniProt O95633); assay: compounds binding follistatin-related protein 3 – biochemical, small-molecule microarray, 635 nm fluorescence, primary screen (AID 1105); settings: FSTL3 binding, higher = more signal;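 also: score merges emission near 667 nm and signal to noise per printed spot across three slides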
# Chain of Follistatin-related protein 3 (Homo sapiens) (O95633 whole entry, looked up): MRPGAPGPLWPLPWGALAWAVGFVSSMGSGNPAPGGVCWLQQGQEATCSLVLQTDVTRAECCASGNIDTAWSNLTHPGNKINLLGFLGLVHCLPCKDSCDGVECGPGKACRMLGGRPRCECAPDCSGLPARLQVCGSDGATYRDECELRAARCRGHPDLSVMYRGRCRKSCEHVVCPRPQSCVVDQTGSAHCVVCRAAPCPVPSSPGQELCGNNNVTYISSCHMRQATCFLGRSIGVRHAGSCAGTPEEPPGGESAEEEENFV
# [9] = molecular target: Dickkopf-related protein 1 (Homo sapiens) (UniProt O94907); assay: small molecules binding DKK1 protein – biochemical, small-molecule microarray, 635 nm fluorescence scan, primary screen (AID 1106); settings: higher = more signal;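 also: score merges emission near 667 nm with signal to noise over three replicate slides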
# Chain of Dickkopf-related protein 1 (Homo sapiens) (O94907 whole entry, looked up): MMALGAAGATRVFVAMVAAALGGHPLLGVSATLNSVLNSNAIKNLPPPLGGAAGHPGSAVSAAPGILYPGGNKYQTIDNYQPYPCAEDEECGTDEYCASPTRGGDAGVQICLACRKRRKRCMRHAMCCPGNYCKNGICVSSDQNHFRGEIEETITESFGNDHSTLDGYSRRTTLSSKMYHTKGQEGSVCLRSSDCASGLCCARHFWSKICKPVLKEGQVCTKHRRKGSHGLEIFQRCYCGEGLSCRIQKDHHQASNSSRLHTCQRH
# [10] = tested on: Inhibin beta A chain (activin A); assay: small molecules binding activin A – biochemical, small-molecule microarray, 635 nm fluorescence scan, primary screen (AID 1107); settings: INHBA, higher = more signal;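 also: mouse activin A protein probed at 4.33 µg/mL on printed slides; score merges bound-protein fluorescence near 667 nm with spot signal-to-noise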
# [11] = tested on: Human papillomavirus type 1a protein E7 (residues 44-93); assay: small molecules binding HPV E7 44-93 – biochemical, small-molecule microarray, residues 44-93, 635 nm fluorescence, primary screen (AID 1108); settings: fluorescence 635 nm, higher = more signal;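 also: E7 fragment applied at 1 µg/mL in TBST for 1 h at 4 C; score combines spot fluorescence with its signal to noise ratio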
# [12] = hepatitis C replication reporter changes, two-sided – Huh7 cells, luciferase reporter, HCV replication inhibitor project, primary screen (AID 1109); settings: Huh7 HCV replicon luciferase reporter, 48 h; higher = more signal;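 also: huh7 hepatoma cells harbouring a luciferase neomycin HCV replicon reporter; luciferase luminescence as measure of HCV replicon replication; test concentration not given here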
# [13] = molecular target: Left-right determination factor 2 (Homo sapiens) (UniProt O00292); assay: small molecules binding LEFTY2 protein – biochemical, small-molecule microarray, 635 nm fluorescence scan, primary screen (AID 1110); settings: higher = more signal
# Chain of Left-right determination factor 2 (Homo sapiens) (O00292 whole entry, looked up): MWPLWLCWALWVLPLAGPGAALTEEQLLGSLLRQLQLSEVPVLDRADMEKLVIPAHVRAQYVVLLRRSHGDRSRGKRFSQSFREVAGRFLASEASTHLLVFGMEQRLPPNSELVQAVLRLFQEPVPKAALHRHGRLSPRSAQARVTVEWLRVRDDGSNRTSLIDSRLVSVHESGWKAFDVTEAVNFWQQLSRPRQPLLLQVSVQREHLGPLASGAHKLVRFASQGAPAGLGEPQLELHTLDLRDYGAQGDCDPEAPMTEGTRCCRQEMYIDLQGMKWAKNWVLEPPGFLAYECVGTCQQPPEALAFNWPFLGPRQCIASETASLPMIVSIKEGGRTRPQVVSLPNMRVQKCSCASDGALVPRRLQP
# [14] = molecular target: Calmodulin-1 (Homo sapiens) (UniProt P0DP23); assay: small molecules binding calmodulin-1 with EGTA – biochemical, small-molecule microarray, Cy5-labelled CALM1, profiling panel (AID 1111); settings: Cy5-CALM1 binding fluorescence, higher = more signal;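 also: labelled calmodulin applied in Tris saline Tween buffer holding calcium plus EGTA and DTT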
# [15] = molecular target: Calmodulin-1 (Homo sapiens) (UniProt P0DP23); assay: small molecules binding Ca-loaded calmodulin-1 – biochemical, small-molecule microarray, Cy5-labelled CALM1, plus calcium, artefact control for SMM control-protein annotation, profiling panel (AID 1112); settings: Cy5-CALM1 binding fluorescence, higher = more signal;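 also: score merges spot fluorescence with signal to noise from triplicate slides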
# [16] = probe aWnt5a binding to arrayed compounds – biochemical, biotinylated probe, 635/667 nm fluorescence, primary screen (AID 1113); settings: small-molecule microarray, higher = more signal;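 also: score merges 667 nm fluorescence intensity with signal-to-noise per printed feature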
# [17] = probe aShh binding to arrayed compounds – biochemical, biotinylated probe, 635/667 nm fluorescence, primary screen (AID 1114); settings: small-molecule microarray, higher = more signal;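 also: probe is biotin-labelled aShh protein from a stem cell growth factor screen; measures binding of labelled protein to compounds printed on the slide; score merges feature fluorescence at 667 nm with signal-to-noise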
# [18] = probe aNog binding to arrayed compounds – biochemical, biotinylated probe, 635/667 nm fluorescence, primary screen (AID 1115); settings: small-molecule microarray, higher = more signal;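 also: probe is biotinylated aNog protein used at 0.15 µg/mL for 1 h at 4 C; z-score combines 667 nm fluorescence of each spot with its signal to noise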
# [19] = molecular target: Torsin-1A-interacting protein 1 (Homo sapiens) (UniProt Q5JTV8); assay: compound microarray binding of lysate hLAP1 – cell lysate, small-molecule microarray, COS7 lysate, 635/667 nm fluorescence, primary screen (AID 1116); settings: 635 nm fluorescence, higher = more signal
# Chain of Torsin-1A-interacting protein 1 (Homo sapiens) (Q5JTV8 whole entry, looked up): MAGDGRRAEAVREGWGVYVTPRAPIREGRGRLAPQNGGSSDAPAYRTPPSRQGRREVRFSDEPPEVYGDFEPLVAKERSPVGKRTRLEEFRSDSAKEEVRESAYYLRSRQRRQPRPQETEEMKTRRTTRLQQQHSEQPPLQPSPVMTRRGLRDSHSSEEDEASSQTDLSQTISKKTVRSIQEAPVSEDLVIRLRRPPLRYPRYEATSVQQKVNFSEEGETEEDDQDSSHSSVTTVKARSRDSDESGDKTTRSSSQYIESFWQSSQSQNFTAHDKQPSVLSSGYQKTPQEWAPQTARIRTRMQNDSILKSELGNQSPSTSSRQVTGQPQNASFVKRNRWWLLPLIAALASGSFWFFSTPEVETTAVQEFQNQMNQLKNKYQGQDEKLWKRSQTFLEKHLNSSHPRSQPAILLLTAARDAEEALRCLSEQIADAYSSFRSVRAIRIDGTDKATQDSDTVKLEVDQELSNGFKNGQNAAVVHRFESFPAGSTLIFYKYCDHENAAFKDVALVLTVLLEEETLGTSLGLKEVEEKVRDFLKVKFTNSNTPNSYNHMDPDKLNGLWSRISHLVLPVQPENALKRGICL
# [20] = molecular target: Alpha-bungarotoxin (Bungarus multicinctus) (UniProt P60615); assay: compounds binding labelled alpha-BTX control protein – biochemical, small-molecule microarray, Alexa647 label, 635/667 nm fluorescence, artefact control for SMM control protein annotation, profiling panel (AID 1117); settings: alpha-BTX-A647 binding fluorescence, higher = more signal
# Chain of Alpha-bungarotoxin (Bungarus multicinctus) (P60615 whole entry, looked up): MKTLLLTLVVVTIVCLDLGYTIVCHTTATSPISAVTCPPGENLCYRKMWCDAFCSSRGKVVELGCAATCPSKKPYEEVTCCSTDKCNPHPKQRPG
Compound,composite z-score [1],composite z-score [2],composite z-score [3],z-score [4],composite z-score [5],composite z-score [6],composite z-score [7],composite z-score [8],composite z-score [9],composite z-score [10],composite z-score [11],z-score [12],composite z-score [13],composite z-score [14],composite z-score [15],composite z-score [16],composite z-score [17],composite z-score [18],composite z-score [19],composite z-score [20]
O=C1OCCC/C=C\[C@H]2OC34C=CCN(CCN5CCOCC5)C(=O)[C@H]3N(CCCCCCO)C(=O)[C@@H]4C12 (stereo not given in full),1.16,-0.0117,-0.0021,-1.4 (inactive),-0.145,0.229,-0.684,-0.0634,-0.528,1.41,-0.776,0.857,-0.311,-0.523,-0.909,-0.18,-0.0553,-0.103,1.52,-0.162
Cc1ccc(S[C@]2(C(=O)NCC(F)(F)F)CC(=O)N(C3CCCCC3)[C@@H]2c2ccc(CO)cc2I)cc1,0.894,0.119,0.408,-0.635 (inactive),0.919,1.24,0.395,0.914,0.133,0.469,1.42,-2.3,0.394,1.01,-0.077,-0.122,0.184,-0.422,0.958,0.587
CN1C(=O)C2C=CC(C(O)c3ccc(F)cc3)N(Nc3ccccc3)C2C1=O (stereo not given),1.4,0.4,0.902,0.909 (inactive),0.0186,-0.433,-0.165,0.578,-0.463,0.623,0.793,-0.216,0.0204,0.746,0.693,-0.0165,-0.412,-0.305,0.635,1.62
C=C(/C(=C/C[C@H](OC(C)=O)c1ccccc1OCCO)c1cc(C(=O)OC)ccc1OC)C(C)C,1.64,-0.15,-0.192,-0.736 (inactive),0.634,-0.122,-0.167,0.0218,-0.0716,0.721,0.83,-1.74,0.0218,-0.227,-0.578,-0.096,0.0469,-0.0244,0.612,-0.0802
C=CCC(OC(C)=O)[C@@H]1[C@@H](N(Cc2cccc3ccccc23)C(=O)c2cccc3ccccc23)c2cc(OCCCO)ccc2N1C(=O)c1ccc(-c2ccccc2)cc1 (stereo not given in full),0.17,0.0752,-0.0302,-0.566 (inactive),0.0819,0.0512,0.364,-0.184,0.0116,0.855,-0.0699,-0.599,0.79,0.0898,0.766,0.0229,-0.117,-0.215,0.197,-0.574
COCCOC(=O)N1C(=O)[C@@]2(c3cc(C#CC4=CCCCC4)ccc31)[C@H](c1ccccc1OCCO)N1[C@H](c3ccccc3)[C@H](c3ccccc3)OC(=O)[C@H]1[C@@H]2C(=O)N1CCCCCCC1,1.17,1.18,-0.624,-0.262 (inactive),1.04,1.26,0.173,0.974,0.818,0.451,1.38,-2.94,0.225,-0.529,0.258,-0.0327,-0.493,-0.345,1.08,0.973
CC(C)N1CC=CC23O[C@@H]4C=CCOC(=O)[C@@H]4[C@H]2C(=O)N(CCCO)[C@@H]3C1=O (stereo not given in full),1.95,-0.286,0.627,-3 (inactive),-0.0827,0.0274,-0.42,-0.123,-0.74,0.929,1.49,-0.223,-0.932,-0.373,0.731,-0.18,-0.123,-0.196,1.47,-0.381
COC(=O)C(CC#Cc1ccc2c(c1)[C@]1(C(=O)N2)[C@H](c2ccccc2OCCO)N2[C@H](c3ccccc3)[C@H](c3ccccc3)OC(=O)[C@H]2[C@@H]1C(=O)NC[C@H](O)c1ccccc1)C(=O)OC,1.65,-0.378,0.702,-0.267 (inactive),0.928,1.26,0.361,0.682,0.521,0.897,1.39,-2.08,0.261,0.0614,-0.316,0.285,2.44,0.108,2.19,0.971
Cc1cc(C)cc(N2C(=O)CSC2c2cccc([N+](=O)[O-])c2)c1 (stereo not given),1.13,0.94,0.398,1.07 (inactive),1.15,1.29,0.279,1.35,0.905,-0.639,0.0826,-1.26,0.571,1.6,0.463,0.0873,0.0815,0.0373,0.516,1.7
O=C1c2ccccc2[C@](Cc2ccccc2I)(C(=O)NCC(F)(F)F)[C@H](c2ccc(CO)cc2)N1C1CCCCC1,1.6,0.663,0.821,1.47 (inactive),1.04,0.884,0.109,0.66,-0.239,0.82,1.27,-1.21,0.133,1.53,0.486,-0.0405,0.0611,0.128,-0.229,1.51
COC(=O)[C@@]1(Cc2ccc(OC)cc2)[C@H]2c3cc(C(=O)N4CCCC4)n(Cc4cccc5ccccc45)c3C[C@H]2CN1C(=O)c1ccccc1,0.654,0.741,1.08,-0.261 (inactive),0.821,0.407,-0.282,0.293,-0.724,0.849,0.764,-0.356,-0.58,1.38,0.498,0.0913,0.521,1.95,1.3,0.716
